Columns and labels:
[1] = molecular target: T1, Testis-specific serine/threonine-protein kinase 1 (Homo sapiens) (UniProt Q9BXA7); details: at 1 µM
T1 sequence (whole entry): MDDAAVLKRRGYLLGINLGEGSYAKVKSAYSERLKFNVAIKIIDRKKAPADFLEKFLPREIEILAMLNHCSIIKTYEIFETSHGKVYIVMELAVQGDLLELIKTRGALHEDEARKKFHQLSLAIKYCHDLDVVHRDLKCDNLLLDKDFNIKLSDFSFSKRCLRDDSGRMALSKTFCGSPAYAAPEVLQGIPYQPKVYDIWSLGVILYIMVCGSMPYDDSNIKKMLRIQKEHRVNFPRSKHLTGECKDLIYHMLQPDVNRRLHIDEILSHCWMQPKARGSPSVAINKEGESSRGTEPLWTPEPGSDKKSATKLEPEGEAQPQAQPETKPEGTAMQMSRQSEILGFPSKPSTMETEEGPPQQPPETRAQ

[2] = molecular target: T1, Testis-specific serine/threonine-protein kinase 1 (Homo sapiens); details: at 10 µM
[3] = molecular target: T2, Testis-specific serine/threonine-protein kinase 2 (Homo sapiens) (UniProt Q96PF2); details: at 10 µM
T2 sequence (whole entry): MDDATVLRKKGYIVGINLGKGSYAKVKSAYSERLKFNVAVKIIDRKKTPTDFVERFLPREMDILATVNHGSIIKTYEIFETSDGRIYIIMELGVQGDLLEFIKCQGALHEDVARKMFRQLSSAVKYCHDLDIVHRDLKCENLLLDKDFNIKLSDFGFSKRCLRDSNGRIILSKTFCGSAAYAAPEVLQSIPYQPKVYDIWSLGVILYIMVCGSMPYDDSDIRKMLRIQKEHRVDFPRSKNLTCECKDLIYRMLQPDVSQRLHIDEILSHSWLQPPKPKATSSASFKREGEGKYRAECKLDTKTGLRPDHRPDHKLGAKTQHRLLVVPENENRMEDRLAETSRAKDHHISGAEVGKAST

[4] = molecular target: T3, Tyrosine-protein kinase Tec (Homo sapiens) (UniProt P42680); details: at 1 µM
T3 sequence (whole entry): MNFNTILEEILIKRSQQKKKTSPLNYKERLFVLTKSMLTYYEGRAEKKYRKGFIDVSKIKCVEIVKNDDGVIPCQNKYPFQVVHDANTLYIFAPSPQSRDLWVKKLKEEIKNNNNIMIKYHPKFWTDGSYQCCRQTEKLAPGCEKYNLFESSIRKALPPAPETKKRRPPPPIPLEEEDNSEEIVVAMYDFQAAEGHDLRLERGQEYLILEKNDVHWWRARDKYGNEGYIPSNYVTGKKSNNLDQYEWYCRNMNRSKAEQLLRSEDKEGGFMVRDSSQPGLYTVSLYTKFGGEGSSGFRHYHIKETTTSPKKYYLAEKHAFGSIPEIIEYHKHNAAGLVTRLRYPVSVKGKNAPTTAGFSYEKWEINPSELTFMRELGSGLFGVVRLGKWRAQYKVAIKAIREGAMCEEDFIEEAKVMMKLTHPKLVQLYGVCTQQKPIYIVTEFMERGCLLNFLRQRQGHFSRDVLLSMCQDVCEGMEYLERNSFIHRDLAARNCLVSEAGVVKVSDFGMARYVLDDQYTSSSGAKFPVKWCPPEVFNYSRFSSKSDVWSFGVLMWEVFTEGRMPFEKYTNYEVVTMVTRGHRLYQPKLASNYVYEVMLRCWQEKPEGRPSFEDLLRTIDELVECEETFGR

[5] = molecular target: T3, Tyrosine-protein kinase Tec (Homo sapiens); details: at 10 µM
[6] = molecular target: Angiopoietin-1 receptor (Homo sapiens) (UniProt Q02763); details: at 1 µM
[7] = molecular target: Angiopoietin-1 receptor (Homo sapiens) (UniProt Q02763); details: at 10 µM
[8] = molecular target: High affinity nerve growth factor receptor (Homo sapiens) (UniProt P04629); details: at 1 µM
[9] = molecular target: High affinity nerve growth factor receptor (Homo sapiens) (UniProt P04629); details: at 10 µM
[10] = molecular target: BDNF/NT-3 growth factors receptor (Homo sapiens) (UniProt Q16620); details: at 1 µM
BDNF/NT-3 growth factors receptor (Homo sapiens), sequence (Q16620 32-822 limits assumed): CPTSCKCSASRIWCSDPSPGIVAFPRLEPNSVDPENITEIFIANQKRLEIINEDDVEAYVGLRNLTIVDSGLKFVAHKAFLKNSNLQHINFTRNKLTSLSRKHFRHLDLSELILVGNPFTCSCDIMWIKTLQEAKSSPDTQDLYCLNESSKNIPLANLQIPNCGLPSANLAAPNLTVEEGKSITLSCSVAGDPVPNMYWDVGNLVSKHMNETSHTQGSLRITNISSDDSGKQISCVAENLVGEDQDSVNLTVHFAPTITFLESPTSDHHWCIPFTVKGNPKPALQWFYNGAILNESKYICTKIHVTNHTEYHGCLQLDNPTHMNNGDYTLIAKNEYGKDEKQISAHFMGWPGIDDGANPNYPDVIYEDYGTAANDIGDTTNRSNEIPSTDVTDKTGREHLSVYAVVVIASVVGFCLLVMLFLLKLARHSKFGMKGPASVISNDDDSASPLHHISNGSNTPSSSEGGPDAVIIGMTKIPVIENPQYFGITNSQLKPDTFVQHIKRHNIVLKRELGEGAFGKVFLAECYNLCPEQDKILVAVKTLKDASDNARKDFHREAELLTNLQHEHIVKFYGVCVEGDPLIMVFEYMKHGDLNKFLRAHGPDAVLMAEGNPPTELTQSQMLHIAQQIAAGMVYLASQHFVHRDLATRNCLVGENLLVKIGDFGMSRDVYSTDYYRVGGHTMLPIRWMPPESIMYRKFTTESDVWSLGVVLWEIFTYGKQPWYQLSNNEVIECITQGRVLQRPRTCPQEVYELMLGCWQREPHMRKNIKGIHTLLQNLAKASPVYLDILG

Angiopoietin-1 receptor (Homo sapiens), sequence (Q02763 whole entry): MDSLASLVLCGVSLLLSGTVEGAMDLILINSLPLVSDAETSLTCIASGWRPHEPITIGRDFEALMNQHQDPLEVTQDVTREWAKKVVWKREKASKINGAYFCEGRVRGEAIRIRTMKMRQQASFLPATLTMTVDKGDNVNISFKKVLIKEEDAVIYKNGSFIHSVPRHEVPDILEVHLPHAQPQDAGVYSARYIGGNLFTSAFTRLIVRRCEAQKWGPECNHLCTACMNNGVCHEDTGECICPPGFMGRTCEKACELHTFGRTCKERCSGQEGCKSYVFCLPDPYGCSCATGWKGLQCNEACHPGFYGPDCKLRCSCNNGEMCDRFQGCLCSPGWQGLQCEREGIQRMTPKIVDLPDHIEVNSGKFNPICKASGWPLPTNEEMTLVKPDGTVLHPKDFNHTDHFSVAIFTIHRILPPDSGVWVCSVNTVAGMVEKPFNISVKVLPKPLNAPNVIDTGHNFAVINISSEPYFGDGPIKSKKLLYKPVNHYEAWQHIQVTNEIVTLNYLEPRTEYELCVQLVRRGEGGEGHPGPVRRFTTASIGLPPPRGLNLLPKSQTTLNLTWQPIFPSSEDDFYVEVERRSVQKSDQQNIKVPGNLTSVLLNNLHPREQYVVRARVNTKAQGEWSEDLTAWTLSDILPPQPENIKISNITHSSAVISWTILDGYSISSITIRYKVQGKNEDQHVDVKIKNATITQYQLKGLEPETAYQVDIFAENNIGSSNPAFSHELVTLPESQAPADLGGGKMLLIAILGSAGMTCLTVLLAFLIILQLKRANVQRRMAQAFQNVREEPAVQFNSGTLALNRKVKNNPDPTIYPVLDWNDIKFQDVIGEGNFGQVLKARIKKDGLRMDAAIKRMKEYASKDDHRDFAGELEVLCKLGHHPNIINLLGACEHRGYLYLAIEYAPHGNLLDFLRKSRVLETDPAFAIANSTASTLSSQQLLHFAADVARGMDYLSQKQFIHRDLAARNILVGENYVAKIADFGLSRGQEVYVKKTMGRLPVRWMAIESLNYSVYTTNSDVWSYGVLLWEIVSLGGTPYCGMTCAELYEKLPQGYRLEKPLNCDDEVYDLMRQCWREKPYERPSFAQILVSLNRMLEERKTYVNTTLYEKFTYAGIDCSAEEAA
High affinity nerve growth factor receptor (Homo sapiens), sequence (P04629 33-796 limits assumed): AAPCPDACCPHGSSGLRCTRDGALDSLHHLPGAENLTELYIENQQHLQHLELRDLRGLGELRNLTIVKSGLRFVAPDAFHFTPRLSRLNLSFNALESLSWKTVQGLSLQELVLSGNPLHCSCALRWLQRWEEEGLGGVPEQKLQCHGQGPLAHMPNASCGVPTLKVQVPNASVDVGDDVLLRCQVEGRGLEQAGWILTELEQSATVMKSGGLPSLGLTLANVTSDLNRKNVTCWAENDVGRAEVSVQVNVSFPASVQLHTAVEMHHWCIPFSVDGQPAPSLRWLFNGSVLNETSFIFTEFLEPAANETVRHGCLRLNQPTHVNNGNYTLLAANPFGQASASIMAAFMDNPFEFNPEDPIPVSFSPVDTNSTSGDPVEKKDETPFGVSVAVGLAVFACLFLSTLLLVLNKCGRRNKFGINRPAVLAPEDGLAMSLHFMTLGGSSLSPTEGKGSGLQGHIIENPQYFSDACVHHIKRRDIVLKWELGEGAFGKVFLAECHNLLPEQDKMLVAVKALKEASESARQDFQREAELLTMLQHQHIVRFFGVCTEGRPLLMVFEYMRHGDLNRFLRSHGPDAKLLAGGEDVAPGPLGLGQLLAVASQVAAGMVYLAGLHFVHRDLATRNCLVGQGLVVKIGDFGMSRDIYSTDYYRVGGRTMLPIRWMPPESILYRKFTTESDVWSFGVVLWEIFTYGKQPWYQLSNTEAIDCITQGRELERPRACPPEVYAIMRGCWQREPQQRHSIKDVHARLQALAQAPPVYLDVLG

Row | SMILES | residual activity [1] | residual activity [2] | residual activity [3] | residual activity [4] | residual activity [5] | residual activity [6] | residual activity [7] | residual activity [8] | residual activity [9] | residual activity [10]
1 | O=[N+]([O-])c1ccc(-c2nc(-c3ccc(F)cc3)c(-c3ccncc3)[nH]2)cc1 | 97% | 85% | 94% | 98% | 70% | 98% | 86% | 96% | 90% | 98%
2 | O=C1NC(=O)/C(=C/c2ccc3c(c2)OC(F)(F)O3)S1 | 99% | 91% | 97% | 83% | 80% | 94% | 85% | 86% | 60% | 44%
3 | O=C(O)c1ccc2c3c1cccc3c(=O)n1c3ccccc3nc21 | 106% | 79% | 108% | 99% | 82% | 106% | 99% | 78% | 19% | 86%
4 | CC(C)n1cnc2/c(=N/c3cccc(Cl)c3)nc(NCCO)[nH]c21 | 94% | 60% | 81% | 71% | 31% | 91% | 89% | 24% | 1% | 8%
5 | Cn1nc2c3c(cccc31)C(=O)c1ccccc1-2 | 100% | 79% | 76% | 90% | 69% | 104% | 79% | 46% | 9% | 
6 | N#C/C(=C(\N)Sc1ccc(N)cc1)c1ccccc1C(F)(F)F | 99% | 82% | 67% | 93% | 63% | 111% | 87% | 90% | 85% | 78%
7 | O=Nc1c(-c2c(O)[nH]c3ccccc23)[nH]c2ccccc12 | 78% | 53% | 78% | 64% | 22% | 103% | 41% | 0% | 0% | 0%
8 | Cc1ccc(S(=O)(=O)/C=C/C#N)cc1 | 91% | 107% | 91% | 95% | 90% | 115% | 118% | 105% | 92% | 117%
9 | Oc1ccc(Nc2nc(-c3ccc(Cl)cc3)cs2)cc1 | 110% | 87% | 105% | 100% | 78% | 113% | 131% | 108% | 64% | 74%
10 | COc1cc2ncnc(Nc3ccc(O)c(Br)c3)c2cc1OC | 87% | 62% | 91% | 76% | 34% | 61% | 53% | 82% | 44% | 110%
11 | Cc1cccc(-c2[nH]c(C(C)(C)C)nc2-c2ccc3c(c2)OCO3)n1 | 101% | 90% | 94% | 97% | 91% | 101% | 83% | 92% | 106% | 
12 | Nc1n[nH]c2nnc(-c3c(-c4ccccc4)nn4ccccc34)cc12 | 87% | 90% | 86% | 82% | 50% | 94% | 72% | 68% | 24% | 94%
13 | O=C1NC(=O)c2cc(Nc3ccc(F)cc3)c(Nc3ccc(F)cc3)cc21 | 94% | 81% | 61% | 87% | 60% | 70% | 44% | 84% | 56% | 100%
14 | CO[C@@H]1[C@H](N(C)C(=O)c2ccccc2)C[C@H]2O[C@]1(C)n1c3ccccc3c3c4c(c5c6ccccc6n2c5c31)C(=O)NC4 | 15% | 6% | 30% | 85% | 40% | 133% | 73% | 0% | -1% | 23%
15 | C[C@@H](N)[C@H]1CC[C@H](C(=O)Nc2ccncc2)CC1 | 97% | 90% | 99% | 83% | 98% | 84% | 78% | 112% | 105% | 106%
16 | Cc1cncc2cccc(S(=O)(=O)N3CCCN(C(=O)CN)C[C@H]3C)c12 | 95% | 79% | 94% | 100% | 77% | 78% | 40% | 64% | -1% | 
17 | c1ccc(-c2n[nH]cc2-c2ccnc3ccccc23)nc1 | 91% | 92% | 93% | 88% | 91% | 91% | 90% | 72% | 76% | 
